Test results as given in PubChem BioAssay.
“And” between values parts separate entries of the source, which are not always exact repeats. Equal values may be shown once. Where a structure was tested more than once in an assay, its records may differ in their call. The source made the active and inactive calls.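 Rule for the calls, unless noted: active = normalized viability below 100% at a tested concentration; inactive = the rest.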

Columns and labels:
[1] = Wnt pathway potentiators raising nuclear beta-catenin – imaging, WNT3A-conditioned medium, mouse C2C12, NPC library, primary screen (AID 1117326; in the data active = nuclear beta-catenin stimulation mostly above about 4.2%, no sharp cut-off; inactive = mostly below about 10%); conditions: stronger effect = higher value
[2] = stimulators of insulin release from INS-1E, primary screen, cell-based, 5 mM glucose, NPC library (AID 1117329;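 active = compound raises insulin release from rat beta cells at 5 mM glucose, no numeric limit stated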); conditions: rat INS-1E insulin secretion, at 10 µM, stronger effect = higher value
[3] = growth inhibition of GSK3B-pretreated HCT116 cells – cell-based, CellTiter-Glo, 0.2 to 20 µM (AID 1117336;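 active = compounds lowering colon cancer cell viability after pretreatment blocking the GSK3B kinase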); conditions: HCT116 viability after GSK3B inhibitor, at 20 µM, stronger effect = higher value
[4] = inhibition of endothelial tube formation, primary screen, imaging, VEGF stimulated, CD31 staining, tube area, NPC library (AID 1117340;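 active = compound that reduces growth-factor-driven endothelial tube area in a mixed cell culture, no cutoff stated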); conditions: VEGF-stimulated ADSC/ECFC co-culture, at 10 µM, stronger effect = higher value
[5] = GLP1 release stimulators, primary, NCI-H716, NPC library (AID 1117341;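 active = compound raises GLP1 secretion from the human gut endocrine cells, with no numeric limit stated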); conditions: NCI-H716 cells, at 10 µM, stronger effect = higher value
[6] = HCT116 colon cancer cell growth inhibition, primary screen, CellTiter-Glo luminescence, NPC library (AID 1117342;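 active = compounds that lower survival of HCT116 colon cancer cells in the luminescence readout, no numeric limit stated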); conditions: at 20 µM (top of the series)
[7] = reduced SW480 viability measured with CellTiter-Glo, NPC library, primary (AID 1117343;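 active = compounds that lower viability of the colon cancer cells in the luminescence readout, with no numeric limit stated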); conditions: CellTiter-Glo luminescence; at 20 µM (top of the series)
[8] = NPC library primary testing for decreased DLD-1 cell viability via CellTiter-Glo (AID 1117346;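 active = compounds that lower survival of DLD-1 colon cancer cells in the luminescence readout, no cutoff given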); conditions: DLD-1 viability, CellTiter-Glo luminescence; at 20 µM (top of the series)
[9] = target: 6-phosphogluconate dehydrogenase, decarboxylating (Homo sapiens) (UniProt P52209); assay: inhibition of human phosphogluconate dehydrogenase – biochemical, recombinant enzyme, NADPH absorbance, primary screen (AID 1159550;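 active = at least 20% inhibition of 6-phosphogluconate dehydrogenase activity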); conditions: recombinant 6PGD, NADPH absorbance 341 nm; at 10 µM; stronger effect = higher value
[10] = modulation of C. elegans fzo-1 (AID 1259413; call rule not given here;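 note: fzo-1 mutant C. elegans worms in liquid wells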); conditions: C. elegans fzo-1 modulator screen, mean read-out; stronger effect = higher value
[11] = EMT-state selective cytotoxicity in co-culture – imaging, PC-3E GFP, TEM4-18 mCherry, primary screen (AID 1345086;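 active = compounds killing one labelled cell type while sparing the other, by normalised counts and ratio limits, not self-fluorescent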;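 for all read-outs here: cells exposed to compound for 72 h before imaging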;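 for red/green cell ratio (normalised): normalised mesenchymal count divided by normalised epithelial count so high means epithelial killing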); conditions: PC-3E GFP / TEM4-18 mCherry co-culture, imaging cell counts, at 1 µM; for red/green cell ratio (normalised): actives lie on both sides, counts scaled to control wells, 1 = unselective
[12] = MELAS cybrid and Rieske KO viability enhancers – cell-based, MELAS cybrids, Rieske KO mouse fibroblasts, CellTiter-Glo, primary screen (AID 1508586;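 active = mean z-score across replicates of 1.96 or higher in either the MELAS or the Rieske mutant cell line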;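 note: z relative to plate mean and SD of compound and empty wells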); conditions: low glucose
[13] = target: NAD(+) hydrolase SARM1 (Homo sapiens) (UniProt Q6SZW1); assay: blocking NAD cleavage by SARM1 SAM-TIR – cell lysate, NAD-Glo luminescence (AID 1508614;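 active = compound whose remaining NAD level is above about 45 nM, limit read from the data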;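 note: higher remaining NAD means stronger inhibition of SARM1 NADase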); conditions: SAM-TIR HEK293T lysate NADase, at 1 µM, stronger effect = higher value
[14] = target: Mitogen-activated protein kinase 7 (Homo sapiens) (UniProt Q13164); assay: Gal4-ERK5 driven luciferase induction – cell-based, HTS, primary screen (AID 1508626;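 active = luciferase signal above three times the same-plate solvent-only control wells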;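 note: luciferase driven by Gal4-ERK5 fusion binding five Gal4 sites before minimal TATA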); conditions: HeLa Gal4-ERK5 transactivation, 18 h, at 5 µM, stronger effect = higher value
[15] = system: F380Y; assay: BK channel mutant inhibitors and activators – cell-based, U2OS BacMam, thallium flux, beta subunits, selectivity assay, profiling panel (AID 1259406;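 active = thallium flux through the channel raised or lowered by more than 3 SD from vehicle-only wells, actives on both sides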;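 note: initial slope of Thallos dye fluorescence rise after thallium is added; log ratio against the mean of 0.3% DMSO vehicle wells on the same plate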); conditions: U2OS BacMam BK variants, at 30 µM
[16] = system: F380Y/beta1; assay: as above; conditions: U2OS BacMam BK variants, at 30 µM
[17] = system: F380Y/beta2Delta; assay: as above; conditions: U2OS BacMam BK variants, at 30 µM
[18] = drug combination growth inhibition, ovarian cancer – cell-based, oncology-focused library, rucaparib conditional, profiling panel (AID 1508598); conditions: patient-derived ovarian cancer cells, CellTiter-Glo viability, 144 h, stronger effect = lower value
[19] = growth inhibition, single agents and combos, ICB984, cell-based, cisplatin or BGB combos, synergistic combos for chromothripsis tumors (AID 1671451; call rule not given here;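 note: cells exposed for 96 hours before readout; 0% = vehicle DMSO and 100% = killing by high DMSO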); conditions: ICB984 medulloblastoma cells, drug combinations, stronger effect = higher value
[20] = measured here: epithelial PC-3E GFP cell survival
[21] = measured here: mesenchymal TEM4-18 mCherry cell survival

Chain of Mitogen-activated protein kinase 7 (Homo sapiens) (Q13164 whole entry, looked up, the tested form may be a part): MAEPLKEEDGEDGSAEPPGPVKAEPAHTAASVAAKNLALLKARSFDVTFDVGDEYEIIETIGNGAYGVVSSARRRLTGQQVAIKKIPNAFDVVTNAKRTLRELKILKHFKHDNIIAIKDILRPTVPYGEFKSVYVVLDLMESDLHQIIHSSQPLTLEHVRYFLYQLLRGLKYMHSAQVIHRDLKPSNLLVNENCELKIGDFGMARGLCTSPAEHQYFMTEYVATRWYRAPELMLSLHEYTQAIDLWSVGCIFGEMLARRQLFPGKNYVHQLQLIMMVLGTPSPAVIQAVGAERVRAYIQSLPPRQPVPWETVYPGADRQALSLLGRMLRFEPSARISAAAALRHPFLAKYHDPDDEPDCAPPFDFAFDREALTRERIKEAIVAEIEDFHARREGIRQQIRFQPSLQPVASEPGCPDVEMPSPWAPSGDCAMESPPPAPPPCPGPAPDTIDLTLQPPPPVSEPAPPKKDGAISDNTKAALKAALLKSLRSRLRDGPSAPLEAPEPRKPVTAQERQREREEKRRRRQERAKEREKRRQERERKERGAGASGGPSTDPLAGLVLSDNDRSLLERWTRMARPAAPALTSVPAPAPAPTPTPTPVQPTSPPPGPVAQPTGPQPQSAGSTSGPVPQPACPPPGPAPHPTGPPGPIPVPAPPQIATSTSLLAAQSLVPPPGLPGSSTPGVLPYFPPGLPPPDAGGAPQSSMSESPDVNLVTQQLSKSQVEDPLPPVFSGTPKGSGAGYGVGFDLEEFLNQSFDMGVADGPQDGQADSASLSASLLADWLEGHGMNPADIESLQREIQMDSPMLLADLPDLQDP
Chain of NAD(+) hydrolase SARM1 (Homo sapiens) (Q6SZW1 whole entry, looked up, the tested form may be a part): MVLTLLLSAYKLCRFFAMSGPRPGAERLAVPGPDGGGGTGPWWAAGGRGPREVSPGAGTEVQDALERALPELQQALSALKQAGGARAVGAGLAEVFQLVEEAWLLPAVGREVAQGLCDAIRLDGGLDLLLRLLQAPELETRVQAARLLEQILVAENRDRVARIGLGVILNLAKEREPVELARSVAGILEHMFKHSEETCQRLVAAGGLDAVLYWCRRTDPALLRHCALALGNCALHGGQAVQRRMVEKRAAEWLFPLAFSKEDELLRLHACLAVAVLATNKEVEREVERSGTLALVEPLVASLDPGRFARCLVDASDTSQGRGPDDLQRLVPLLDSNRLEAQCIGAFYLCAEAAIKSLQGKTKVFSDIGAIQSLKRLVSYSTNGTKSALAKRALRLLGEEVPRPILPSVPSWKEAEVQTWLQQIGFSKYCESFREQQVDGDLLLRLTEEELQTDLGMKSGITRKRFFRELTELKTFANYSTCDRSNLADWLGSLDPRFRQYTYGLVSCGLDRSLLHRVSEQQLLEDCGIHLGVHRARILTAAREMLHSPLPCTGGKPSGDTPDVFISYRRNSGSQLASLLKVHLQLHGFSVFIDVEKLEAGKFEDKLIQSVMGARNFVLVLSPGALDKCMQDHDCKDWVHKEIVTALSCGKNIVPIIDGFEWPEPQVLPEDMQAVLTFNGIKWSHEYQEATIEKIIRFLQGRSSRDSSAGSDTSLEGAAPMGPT
Chain of 6-phosphogluconate dehydrogenase, decarboxylating (Homo sapiens) (P52209 whole entry, looked up): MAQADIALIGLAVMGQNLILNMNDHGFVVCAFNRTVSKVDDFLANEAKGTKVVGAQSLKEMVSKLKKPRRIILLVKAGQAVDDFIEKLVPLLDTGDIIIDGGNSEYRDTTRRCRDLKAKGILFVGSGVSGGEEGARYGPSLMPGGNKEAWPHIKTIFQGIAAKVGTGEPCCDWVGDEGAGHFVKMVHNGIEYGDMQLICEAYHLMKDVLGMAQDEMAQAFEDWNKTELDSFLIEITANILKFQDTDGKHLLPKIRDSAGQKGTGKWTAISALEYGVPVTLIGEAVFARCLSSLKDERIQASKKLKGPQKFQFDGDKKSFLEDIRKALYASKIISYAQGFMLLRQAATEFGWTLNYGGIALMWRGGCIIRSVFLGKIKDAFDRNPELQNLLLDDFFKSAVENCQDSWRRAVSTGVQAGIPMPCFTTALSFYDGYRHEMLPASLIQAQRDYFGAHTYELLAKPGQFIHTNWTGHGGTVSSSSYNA

## O=C(O)c1cc(=O)c2c(OCC(O)COc3cccc4oc(C(=O)O)cc(=O)c34)cccc2o1
[1]; at 10 µM
  nuclear beta-catenin stimulation: -1.8% (inactive)
[1]; stimulation, at 2 µM
  nuclear beta-catenin stimulation: 1.3%
[2]
  insulin secretion stimulation: 1.6% (inactive)
[3]
  viability decrease: -32.8% (inactive)
[4]
  tube area decrease: -2.5% (inactive)
[5]
  GLP1 secretion stimulation: -0.5% (inactive)
[6]
  inhibition of viability: 2.4% (inactive)
[7]
  viability decrease (inhibition): 19.3% (inactive)
[8]
  viability decrease (inhibition): -7.8% (inactive)
[9]
  inhibition: 10.5% (inactive)
[10]
  mean signal: 249 (inactive)
[11]
  red/green cell ratio (normalised): 1.26 (inactive)
[11]; [20]
  normalised cell number: 1.29
[11]; [21]
  normalised cell number: 1.63
[12]; MELAS cybrid survival, CellTiter-Glo 48 h, stronger effect = higher value
  z-score: 0.0651 (inactive) and -0.552 (inactive)
[12]; Rieske KO mouse fibroblast survival, CellTiter-Glo 72 h
  z-score: 0.522 and -0.245
[13]
  remaining NAD: 10 nM (inactive)
[14]
  luciferase signal: 72 AU (inactive)
[15]
  log fold change Tl+ flux: -0.0252 (inactive)
[16]
  log fold change Tl+ flux: -0.0414 (inactive)
[17]
  log fold change Tl+ flux: -0.0103 (inactive)

## O=C1c2c(O)ccc(O)c2C(=O)c2c(NCCNCCO)ccc(NCCNCCO)c21
[1]; at 10 µM
  nuclear beta-catenin stimulation: 79.6% (active)
[1]; stimulation, at 2 µM
  nuclear beta-catenin stimulation: 14.4%
[2]
  insulin secretion stimulation: 3.9% (inactive)
[3]
  viability decrease: 102% (active)
[4]
  tube area decrease: 109% (active)
[5]
  GLP1 secretion stimulation: -17.3% (inactive)
[6]
  inhibition of viability: 101% (active)
[7]
  viability decrease (inhibition): 102% (active)
[8]
  viability decrease (inhibition): 96.1% (active)
[9]
  inhibition: 13% (inactive)
[10]
  mean signal: 214 (inactive)
[11]
  red/green cell ratio (normalised): 0.57 (inactive)
[11]; [20]
  normalised cell number: 0.2
[11]; [21]
  normalised cell number: 0.12
[18]; at 0.000305 µM, OCI-C5x cells, with rucaparib 10 µM, 100% = cells with rucaparib alone
  viability: 111% (inactive) and 109% (inactive)
[18]; at 0.000305 µM, OCI-C5x cells, without rucaparib
  viability: 114% (inactive) and 118% (inactive)
[18]; at 0.000305 µM, OCI-P5x cells, with rucaparib 20 µM, 100% = cells with rucaparib alone
  viability: 85.2% (active) and 88.1% (active)
[18]; at 0.000305 µM, OCI-P5x cells, without rucaparib
  viability: 100% (inactive) and 94.2% (active)
[18]; at 0.00122 µM, OCI-C5x cells, with rucaparib 10 µM, 100% = cells with rucaparib alone
  viability: 114% (inactive) and 109% (inactive)
[18]; at 0.00122 µM, OCI-C5x cells, without rucaparib
  viability: 117% (inactive) and 115% (inactive)
[18]; at 0.00122 µM, OCI-P5x cells, with rucaparib 20 µM, 100% = cells with rucaparib alone
  viability: 98.9% (active) and 93.9% (active)
[18]; at 0.00122 µM, OCI-P5x cells, without rucaparib
  viability: 109% (inactive) and 96.8% (active)
[18]; at 0.00488 µM, OCI-C5x cells, with rucaparib 10 µM, 100% = cells with rucaparib alone
  viability: 104% (inactive) and 93.6% (active)
[18]; at 0.00488 µM, OCI-C5x cells, without rucaparib
  viability: 113% (inactive) and 104% (inactive)
[18]; at 0.00488 µM, OCI-P5x cells, with rucaparib 20 µM, 100% = cells with rucaparib alone
  viability: 97.7% (active) and 84.3% (active)
[18]; at 0.00488 µM, OCI-P5x cells, without rucaparib
  viability: 107% (inactive) and 84.4% (active)
[18]; at 0.0195 µM, OCI-C5x cells, with rucaparib 10 µM, 100% = cells with rucaparib alone
  viability: 83.6% (active) and 77% (active)
[18]; at 0.0195 µM, OCI-C5x cells, without rucaparib
  viability: 87.9% (active) and 74.9% (active)
[18]; at 0.0195 µM, OCI-P5x cells, with rucaparib 20 µM, 100% = cells with rucaparib alone
  viability: 86.2% (active) and 68.2% (active)
[18]; at 0.0195 µM, OCI-P5x cells, without rucaparib
  viability: 74.8% (active) and 44.3% (active)
[18]; at 0.0781 µM, OCI-C5x cells, with rucaparib 10 µM, 100% = cells with rucaparib alone
  viability: 89.4% (active) and 82.8% (active)
[18]; at 0.0781 µM, OCI-C5x cells, without rucaparib
  viability: 78.8% (active) and 86.1% (active)
[18]; at 0.0781 µM, OCI-P5x cells, with rucaparib 20 µM, 100% = cells with rucaparib alone
  viability: 52.6% (active) and 49.6% (active)
[18]; at 0.0781 µM, OCI-P5x cells, without rucaparib
  viability: 27.2% (active) and 21.5% (active)
[18]; at 0.313 µM, OCI-C5x cells, with rucaparib 10 µM, 100% = cells with rucaparib alone
  viability: 76.1% (active) and 60.1% (active)
[18]; at 0.313 µM, OCI-C5x cells, without rucaparib
  viability: 57% (active) and 56.6% (active)
[18]; at 0.313 µM, OCI-P5x cells, with rucaparib 20 µM, 100% = cells with rucaparib alone
  viability: 25.3% (active) and 26% (active)
[18]; at 0.313 µM, OCI-P5x cells, without rucaparib
  viability: 12.4% (active) and 12.3% (active)
[18]; at 1.25 µM, OCI-C5x cells, with rucaparib 10 µM, 100% = cells with rucaparib alone
  viability: 13.3% (active) and 11.4% (active)
[18]; at 1.25 µM, OCI-C5x cells, without rucaparib
  viability: 15% (active) and 15.4% (active)
[18]; at 1.25 µM, OCI-P5x cells, with rucaparib 20 µM, 100% = cells with rucaparib alone
  viability: 7.5% (active) and 9.35% (active)
[18]; at 1.25 µM, OCI-P5x cells, without rucaparib
  viability: 6.58% (active) and 5.99% (active)
[18]; at 5 µM, OCI-C5x cells, with rucaparib 10 µM, 100% = cells with rucaparib alone
  viability: 3.19% (active) and 2.94% (active)
[18]; at 5 µM, OCI-C5x cells, without rucaparib
  viability: 2.31% (active) and 2.92% (active)
[18]; at 5 µM, OCI-P5x cells, with rucaparib 20 µM, 100% = cells with rucaparib alone
  viability: 6.35% (active) and 8.96% (active)
[18]; at 5 µM, OCI-P5x cells, without rucaparib
  viability: 6.78% (active) and 6.39% (active)
[13]
  remaining NAD: 10 nM (inactive)
[14]
  luciferase signal: 20 AU (inactive)
[19]; BGB IC20 combo, at 0.005 µM
  inhibition: 17.1%
[19]; BGB IC40 combo, at 0.005 µM
  inhibition: 14.7%
[19]; BGB IC40 combo, at 0.05 µM
  inhibition: 101%
[19]; at 0.5 µM
  inhibition: -30% (inactive)
[19]; cisplatin combo, at 0.05 µM
  inhibition: 101%
[19]; cisplatin combo, at 0.5 µM
  inhibition: -40.5%
[19]; cisplatin combo, at 5 µM
  inhibition: -32.5%
[19]; measured here: 5 uM single agent, at 5 µM
  inhibition: -34.5%
[15]
  log fold change Tl+ flux: -0.0248 (inactive)
[16]
  log fold change Tl+ flux: -0.0573 (inactive)
[17]
  log fold change Tl+ flux: 0.00615 (inactive)
